Records with an inconclusive call do not appear. Unmarked numbers belong to inactive results. Calls of active or inactive are those of the source. Calls come from the whole dose curve; as a rule, active = well fitted curve in the direction sought with a large enough effect in the signal ratio, with a control signal flat (not every such curve was filed as active); inconclusive = small, poorly fitted or top-dose-only effect, or effect the other way, or a change in a side signal; inactive = no such curve, though single readings can be large or run the other way; the % refers to the signal ratio.
Each compound was assayed against Tyrosine-protein phosphatase non-receptor type substrate 1 (Homo sapiens) + Leukocyte surface antigen CD47 (Homo sapiens) (UniProt P78324+Q08722) (assay: CD47-SIRPalpha protein protein interaction - LANCE assay qHTS validation (AID 1347057; note: 0% is about no effect)). Conditions: Recombinant CD47-His / biotin-SIRPalpha, TR-FRET ratio; series mostly up to 38.3 µM; activity change, negative = inhibition: at the top concentration.
Chain of Tyrosine-protein phosphatase non-receptor type substrate 1 (Homo sapiens) + Leukocyte surface antigen CD47 (Homo sapiens) (P78324 whole entry, looked up): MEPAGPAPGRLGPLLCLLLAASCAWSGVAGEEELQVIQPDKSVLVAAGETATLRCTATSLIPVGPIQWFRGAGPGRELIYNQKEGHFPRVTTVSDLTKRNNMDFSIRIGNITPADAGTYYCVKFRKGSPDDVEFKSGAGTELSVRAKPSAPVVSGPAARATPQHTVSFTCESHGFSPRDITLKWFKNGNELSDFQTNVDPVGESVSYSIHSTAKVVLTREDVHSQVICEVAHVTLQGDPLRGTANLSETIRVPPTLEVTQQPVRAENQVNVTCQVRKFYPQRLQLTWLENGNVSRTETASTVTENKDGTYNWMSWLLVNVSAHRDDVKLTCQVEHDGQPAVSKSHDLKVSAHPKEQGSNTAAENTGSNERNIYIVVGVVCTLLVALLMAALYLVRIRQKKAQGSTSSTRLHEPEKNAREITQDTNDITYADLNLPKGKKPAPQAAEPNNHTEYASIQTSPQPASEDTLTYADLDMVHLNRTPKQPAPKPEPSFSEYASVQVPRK
Chain of Tyrosine-protein phosphatase non-receptor type substrate 1 (Homo sapiens) + Leukocyte surface antigen CD47 (Homo sapiens) (Q08722 whole entry, looked up): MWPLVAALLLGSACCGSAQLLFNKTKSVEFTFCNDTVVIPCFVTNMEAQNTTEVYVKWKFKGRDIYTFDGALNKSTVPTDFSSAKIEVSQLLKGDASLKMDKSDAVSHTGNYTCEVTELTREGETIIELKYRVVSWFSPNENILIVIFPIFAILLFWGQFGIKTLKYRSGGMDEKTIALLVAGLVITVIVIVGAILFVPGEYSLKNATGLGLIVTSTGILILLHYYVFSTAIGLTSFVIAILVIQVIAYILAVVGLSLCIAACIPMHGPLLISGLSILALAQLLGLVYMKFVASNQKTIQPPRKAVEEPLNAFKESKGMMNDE
Text: SIRPalpha is a myeloid cell expressed immunomodulatory receptor that binds the tumor expressed immune checkpoint CD47. Therapeutic disruption of this interaction leads to immune-mediated tumor rejection. This assay was used to quantitate CD47-SIRPalpha binding biochemically and evaluate chemical libraries for novel CD47-SIRPalpha inhibitors. To recapitulate the biological interaction of CD47 and SIRPalpha, we designed expression constructs to produce their recombinant, soluble, extracellular interaction domains. CD47 was produced with an N-terminal 6His tag. SIRPalpha was produced with an N-terminal Avi-Tag for site-specific biotin incorporation. The CD47-SIRPalpha interaction was measured by TR-FRET using affinity tag linked reagents (anti-6His-Eu donor and streptavidin-APC acceptor). SIRPalpha without biotin incorporation was used as a positive control inhibitor.
PROTOCOL TABLE (as described by Miller, T. et al. 2019)
SEQUENCE No. (e.g., 1, 2, 3, etc.); […] (e.g., Cells, Incubation, Reagent, etc.); VALUE and DESCRIPTION.
1a. Reagent. 3 uL CD47-His (12.5 nM) and Anti-His Eu Donor reagent (3 nM) added to respective wells in Assay buffer; white/solid bottom high base, med bind 1536-well plates (Greiner 789075)
1b. Reagent. 2 uL Assay buffer negative control for background fluorescence
2. Reagent. 23 nL library compounds (7-pt, 1:4 intraplate titration series) or DMSO control transferred by Pin Tool
3. Centrifuge. Centrifuge plate for 30 s at 1000 RPM
4. Incubation.#Incubate reagents at room temperature for 30 min, protected from light
5. Reagent. 2 uL SIRPalpha-biotin (100 nM) in Assay buffer
6. Incubation.#Incubate reagents at room temperature for 30 min, protected from light
7. Reagent. 1 uL SAV-APC (26 nM) acceptor reagent added to respective wells
8. Centrifuge. Centrifuge plate for 30 s at 1000 RPM
9. Incubation. Incubate reagents at room temperature for 30 min, protected from light
10. Detector. Measure Top TR-FRET on EnVision (Eu/APC filter set); calculate ratio Ch1/Ch2
1. Assay buffer composition.#Phosphate buffered saline (PBS; 10 mM Phosphate, 137 mM NaCl, and 2.7 mM KCl; pH 7.4), 0.05% IGEPAL CA-630
2. 23nL of […] library compounds (7 plates) or DMSO vehicle control transferred to 9 Greiner white/solid bottom high base, TC plates in 7 interplate 1:5 titrations (see Yasgar, A. et al. 2008) with Pintool. Two of the 9 plates are DMSO-only in compound field at beginning and end of compound library-treated plates.
10. Detector settings#Mirror = LANCE/DELFIA Dual Enh; Ex. Filter = UV2[TRF] 320; Em. Filter = APC 665; 2nd Em. Filter = Europium 615; Measurement h = 6.5; Ex. light (%) = 100; Delay = 60 us; Window t = 100 us; No. Seq. windows = 1; Time between flashes = 2000us; No. of flashes = 100; No. of flashes for 2nd detector = 100; Calculation: "Ratio Ch1/Ch2"

SMILES | activity change, negative = inhibition [%] | outcome
O=C(CCCN1CCC2(CC1)C(=O)NCN2c1ccccc1)c1ccc(F)cc1 | 0.266 | 
CC(C)(C)NCC(O)c1ccccc1Cl (centres undefined) | -0.177 | 
CCC1(c2ccc(N)cc2)CCC(=O)NC1=O (centres undefined) | 0.308 | 
CCCCCN(C)CCC(O)(P(=O)(O)O)P(=O)(O)O | -1.45 | 
CN1C(=O)CCS(=O)(=O)C1c1ccc(Cl)cc1 (centres undefined) | -0.352 | 
O=P1(N(CCCl)CCCl)NCCCO1 (centres undefined) | -0.263 | 
CC(C)N(CCC(C(N)=O)(c1ccccc1)c1ccccn1)C(C)C (centres undefined) |  | inactive
CC(NC(C)(C)C)C(=O)c1cccc(Cl)c1 (centres undefined) | 0.252 | 
C=C(C)[C@H]1CN[C@H](C(=O)O)[C@H]1CC(=O)O | 1.24 | 
O=c1[nH]oc2c1CCNC2 | 0.0576 | 
CC(C)c1cccc(C(C)C)c1O | 1.36 | 
Cc1ncsc1CCCl | 0.659 | 
COc1ccc2c(c1OC)C(=O)O[C@H]2[C@@H]1c2cc3c(cc2CCN1C)OCO3 | 0.879 | 
NCCc1ccc(O)cc1 | 1.83 | 

Source: PubChem BioAssay (NCATS)
